# Screening results: PubChem, National Center for Advancing Translational Sciences (NCATS)
# A selection: hits, their analogues and other compounds. The true share with any hit is near 2.4%.
# Rango-impB inh: inhibitors of Rango-importin beta complex formation. Q14974. Potency, µM (highest dose often 92.2 µM), for the others: at the top dose inhibition of complex formation. Rango CFP/YFP FRET sensor + importin beta, 45 min. AID 540263. 340,000 compounds, 0.031% hits; calls by dose curve;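 note: 0% = DMSO wells and 100% = buffer wells lacking importin beta; nearly all actives have a fitted effect of over 15% in size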
# Target sequence (Q14974 whole entry, looked up): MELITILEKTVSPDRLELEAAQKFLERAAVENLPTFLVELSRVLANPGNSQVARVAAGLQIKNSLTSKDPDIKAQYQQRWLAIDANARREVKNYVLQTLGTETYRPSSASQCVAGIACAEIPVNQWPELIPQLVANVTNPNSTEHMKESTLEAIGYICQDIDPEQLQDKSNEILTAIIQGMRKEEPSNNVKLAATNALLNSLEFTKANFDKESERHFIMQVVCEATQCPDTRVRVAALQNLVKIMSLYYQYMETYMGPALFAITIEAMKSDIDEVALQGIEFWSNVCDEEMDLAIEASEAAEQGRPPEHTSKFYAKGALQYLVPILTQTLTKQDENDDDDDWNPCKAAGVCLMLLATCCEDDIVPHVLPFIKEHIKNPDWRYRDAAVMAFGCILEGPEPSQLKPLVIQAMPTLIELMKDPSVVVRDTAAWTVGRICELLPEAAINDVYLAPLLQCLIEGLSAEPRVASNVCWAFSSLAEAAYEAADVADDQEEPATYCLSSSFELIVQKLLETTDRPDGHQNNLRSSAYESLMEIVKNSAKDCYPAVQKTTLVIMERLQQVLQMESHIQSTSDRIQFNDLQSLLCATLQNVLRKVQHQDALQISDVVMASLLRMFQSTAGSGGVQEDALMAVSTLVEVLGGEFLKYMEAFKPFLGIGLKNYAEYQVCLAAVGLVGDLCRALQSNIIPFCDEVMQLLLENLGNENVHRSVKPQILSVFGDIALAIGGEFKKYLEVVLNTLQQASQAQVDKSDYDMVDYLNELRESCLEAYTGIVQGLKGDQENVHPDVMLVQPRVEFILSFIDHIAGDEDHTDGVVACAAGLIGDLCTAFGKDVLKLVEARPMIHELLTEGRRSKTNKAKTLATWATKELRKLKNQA
#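 Inhibition scored from the CFP 486 nm/YFP 530 nm FRET ratio 45 min after adding 0.125 microM importin beta to 50 nM Rango biosensor preincubated 5 min with compound (room temperature, PBS with DTT, Tween-20, BSA). No-importin wells as positive control.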
# PKM2 act: PKM2 (human) enzyme activation. P14618. Potency, µM (titrated, usually from 57.5 µM), for the others: at the top dose activation, most hits filed as activators. 260,000 compounds, 0.34% hits. purified PKM2, Kinase-Glo ATP luminescence, activation; response scale: 0% is enzyme alone, no compound; note: % is set by controls: 0 for no effect and ±100 for the full control effect; nearly all actives have a fitted effect of over 55% in size
#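 hPK-M2, >95% pure; 0.1 mM ADP / 0.5 mM PEP final; imidazole pH7.2 buffer w/ 7 mM MgCl2, 50 mM KCl; 1 h RT; Kinase-Glo lum. Intermediate enzyme activity for dual inhibitor/activator qHTS.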
# ELG1 repair inh: inhibitors of ELG1-dependent DNA repair in HEK293T cells. HEK293T ELG1-luciferase reporter, luminescence, 16 h; DNA damage induced by 5-fluorouridine. Potency, µM (top dose mostly 46.1 µM), for inactives: at the highest dose activity change, negative = inhibition, most hits filed as inhibitors. 330,000 compounds, 2.3% hits; note: % is set by controls: 0 for no effect and ±100 for the full control effect; nearly all actives have a fitted effect of over 55% in size
#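 Reporter activity after DNA damage by 5-fluorouridine is monitored. Compound-treated cells incubate 16 hr at 37 °C, then ONE-Glo is added for 30 min before luminescence reading.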
# Rango release inh: inhibitors of RanGTP-induced Rango-importin beta complex dissociation; AID 540253; Potency, µM (doses to about 46.1 µM), for inactives: at the highest dose activity change, negative = inhibition; Biochemical FRET Rango-importin beta, RanGTP-induced dissociation; 340,000 compounds, 0.071% hits; O95149+P62826; calls by dose curve; note: % of control where 0% means no effect; nearly all actives have a fitted effect of over 45% in size
#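 Rango FRET biosensor (snurportin-1 IBB flanked by N-terminal EYFP and C-terminal CFP10) at 0.1 uM, with 0.25 uM importin beta in PBS, 1mM DTT, 0.02% Tween-20, 0.1% BSA. 0.6 uM Ran, 2mM GTP and 0.2 uM RCC1 were then added for 45 min at room temperature. Inhibition read as loss of FRET rise.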
# Tb PFK inh: inhibitors of T. brucei phosphofructokinase. O15648. T. brucei PFK, ADP-Glo luminescence. Potency, µM (doses to about 57.5 µM), inactives show at the top dose activity, negative = inhibition, most hits filed as inhibitors. 330,000 compounds, 0.17% hits;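 note: 0% = uninhibited 1x PFK enzyme wells and -100% = no-enzyme wells; nearly all actives have a fitted effect of over 60% in size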
#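 Compounds were pin-transferred as a titration series up to 57 uM into substrate buffer (0.5 mM F6P, 0.1 mM ATP, pH 8.0), then 1.25 nM PFK was added and reactions ran 45 min before ADP-Glo detection.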
# PGK inhibitor: blocks T. brucei phosphoglycerate kinase; PGK/GAPDH coupled, Kinase-Glo luminescence, 60 min; Potency, µM (top dose mostly 57.5 µM), for the others: top-dose activity change, negative = inhibition, hits mostly inhibitors; 380,000 compounds, 0.043% hits; AID 602233; note: % is set by controls: 0 for no effect and ±100 for the full control effect; nearly all actives have a fitted effect of over 60% in size
#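 Luminescent ATP detection (Kinase-Glo Plus) follows a 60-minute room-temperature incubation, with wells lacking PGK as controls. Buffer: 100 mM TEA (pH 7.6), 5 mM MgCl2, 0.01% Tween-20. Coupling enzyme GAPDH (100 nM final) supplies unstable 1,3-BPG in-well.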
# ELG1 FLuc counter: luciferase inhibition in cell-free luciferin readout for ELG1 hits; shares compounds with ELG1 repair inh; cell-free firefly luciferase luminescence counter-screen, ViewLux; Potency, µM (doses to about 46.1 µM), inactives show at the highest dose activity change, negative = inhibition, hits mostly inhibitors; 350 compounds, 3% hits; note: % is set by controls: 0 for no effect and ±100 for the full control effect
# ELG1-Luc inh: confirmation of human ELG1-dependent DNA repair inhibitors | shares compounds with ELG1 repair inh | HEK293T ELG1-luciferase levels, luminescence; cells co-treated with 5-fluorouridine | Potency, µM (titrated, usually from 46.1 µM), for the others: top-dose activity change, negative = inhibition, usual class: inhibitors | 670 compounds, 68% hits | AID 624248; note: % is set by controls: 0 for no effect and ±100 for the full control effect; nearly all actives have a fitted effect of over 55% in size
# ELG1-Luc MMS: confirmation of human ELG1 repair inhibitors, MMS stimulated; shares compounds with ELG1 repair inh; HEK293T luciferase-tagged ELG1 level, MMS stimulated; Potency, µM (top dose mostly 46.1 µM), inactives show top-dose activity change, negative = inhibition, most hits filed as inhibitors; 670 compounds, 53% hits; AID 624249; note: % is set by controls: 0 for no effect and ±100 for the full control effect; nearly all actives have a fitted effect of over 60% in size
# ELG1 5FU viab: confirmation of ELG1 repair inhibitors: viability with 5FU; Potency, µM (titrated, usually from 46.1 µM), for the others: top-dose activity change, negative = viability loss, most hits filed as cytotoxic; cell viability with 5-FU, ELG1-dependent repair; shares compounds with ELG1 repair inh; 670 tested, under 10 active;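 note: ELG1-luc HEK293T cells cotreated with 5-fluorouridine at 10 µM final; viability measured 16 h after compound addition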
# ELG1 MMS cell: confirmation of ELG1 repair inhibitors: viability with MMS; Potency, µM (series often up to 46.1 µM), without a hit: at the highest dose activity change, negative = viability loss, usual class: cytotoxic; Cell viability with MMS, ELG1-dependent DNA repair; 670 compounds, 33% hits; shares compounds with ELG1 repair inh; AID 624251;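 note: ELG1-luc HEK293T cells co-treated with 10 µM MMS; viability read 16 h after compound addition; % is set by controls: 0 for no effect and ±100 for the full control effect; nearly all actives have a fitted effect of over 60% in size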
# ELG1 unstim viab: unstimulated viability counter-screen for ELG1 repair hits. Potency, µM (top dose mostly 45.9 µM), for the others: top-dose activity change, negative = loss of viability, hits mostly cytotoxic. cell viability counter-screen, unstimulated, luminescence. 900 compounds, 8% hits. shares compounds with ELG1 repair inh;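 note: compound exposure lasted 16 hours before reading; % is set by controls: 0 for no effect and ±100 for the full control effect; nearly all actives have a fitted effect of over 55% in size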
# FLuc biochem: counter-screen for ELG1 repair inhibitors: firefly luciferase inhibition. 350 compounds, 10% hits. Potency, µM (highest dose often 57.5 µM), without a hit: top-dose activity, negative = inhibition, actives largely listed as inhibitors. shares compounds with ELG1 repair inh. AID 624253. purified firefly luciferase, luminescence counter-screen; note: % is set by controls: 0 for no effect and ±100 for the full control effect
# The depositor's hits bear a star; i = inactive; ? = inconclusive; . = no result shown; [ ] = dose if it differs, or a comment. Unless noted, calls come from the whole dose curve; as a rule, active = well fitted curve in the direction sought with a large enough effect; inconclusive = small, poorly fitted or top-dose-only effect, or another doubt; inactive = no such curve, though single readings can be large; an effect the other way counts as inactive or inconclusive. Potency is the fitted concentration of half-maximal effect.
SMILES,Rango-impB inh,PKM2 act,ELG1 repair inh,Rango release inh,Tb PFK inh,PGK inhibitor,ELG1-Luc inh,ELG1-Luc MMS,ELG1 5FU viab,ELG1 MMS cell,ELG1 unstim viab,others
O=C(CCN1CCOCC1)NNC(=O)c1ccc([N+](=O)[O-])cc1[N+](=O)[O-],2%,.,5%,0%,1%,-6%,.,.,.,.,.,
COc1ccc(OCCN2CCN(C(=O)c3ccc(OC)cc3)CC2)cc1,-2%,.,3.3µM*,-3%,0%,5%,?,7.1µM*,-4%,7.9µM*,-22%,
O=C(Cn1cnc2ccccc21)Nc1cccc([N+](=O)[O-])c1,0%,?,?,-7%,-17%,-1%,.,.,.,.,.,
CCN(CC)S(=O)(=O)c1ccc(OC)c(NC(=O)CSCc2c(C)noc2C)c1,4%,.,-24%,-13%,5%,i,.,.,.,.,.,
CN(C)c1ccc(Nc2ncnc3c2c(-c2ccccc2)cn3-c2cccc(Cl)c2)cc1,.,.,.,.,.,14%,.,.,.,.,.,
COC(=O)[C@]1(CC(C)C)N[C@H](c2ccc(-c3ccc(F)cc3)c(OC)c2)[C@@H]2C(=O)N(C)C(=O)[C@@H]21,-3%,.,4%,-4%,-3%,i,.,.,.,.,.,
CC(C)(C)OC(=O)N1CCC(N2CCN(Cc3ccccc3)C(=O)C2=O)CC1,.,.,.,.,.,i,.,.,.,.,.,
Cc1cc(NC(=O)c2cnn3c(C(F)F)cc(C4CC4)nc23)no1,3%,2%,-10%,14%,0%,-6%,?,-3%,-1%,-6%,-12%,ELG1 FLuc counter=1%;FLuc biochem=-5%
Cc1ccc(CN(Cc2ccco2)c2cnc(S(C)(=O)=O)nc2C(=O)Nc2ccc(Br)cc2)o1,.,.,.,.,.,5%,.,.,.,.,.,
NS(=O)(=O)c1ccc(CCNC(=O)c2ccc(Cl)s2)cc1,0%,-1%,-2%,42%,3%,i,.,.,.,.,.,
CCOc1cc(C(=O)Nc2cccc(OCC(=O)N3CCOCC3)c2)cc(OCC)c1OCC,7%,-4%,2.1µM*,-1%,-5%,4%,8.9µM*,?,6%,0%,-18%,
COc1ccc(-c2noc(CCCCC(=O)N3CCN(c4cc(C)ccc4C)CC3)n2)cc1,1%,.,?,7%,0%,2%,?,1.3µM*,-4%,1.1µM*,14µM*,
Cc1ccccc1OCc1nc2ccccc2c(=O)n1/N=C/c1cn[nH]c1-c1ccccc1,-2%,1%,4.6µM*,0%,9%,-4%,7.1µM*,14µM*,?,?,?,ELG1 FLuc counter=-7%;FLuc biochem=-18%
COc1ccc(CCN2C(=O)c3cccc4c(C(=O)N5CCCCC5)ccc(c34)C2=O)cc1OC,1%,-2%,3.7µM*,4%,4%,i,7.9µM*,7.9µM*,?,11µM*,14µM*,
O=C(CCNC(=O)C1CCN(S(=O)(=O)c2ccc(F)cc2)CC1)NCc1ccccc1Cl,-1%,2%,7%,-11%,0%,-3%,.,.,.,.,.,
O=C(Nc1ccc(Cl)cc1)c1nc[nH]c1C(=O)NCCCCNC(=O)c1[nH]cnc1C(=O)Nc1ccc(Cl)cc1,1%,.,2.9µM*,12%,11%,8%,2.5µM*,11µM*,-4%,25µM*,?,
COc1cc(C(=O)Nc2ccccc2C(=O)Nc2ccccn2)cc(OC)c1OC,6%,1%[11.5 µM],2µM*,4%,0%,i,3.5µM*,13µM*,?,?,?,
O=C1NC[C@H](c2ccccc2)OC(=O)[C@H](Cc2ccc(F)cc2)CC/C=C/C[C@H]1CC(=O)N(CCO)Cc1ccccc1,3%,.,2.9µM*,-11%,-4%,-9%,11µM*,13µM*,?,?,-13%,
Fc1ccc(Nc2nc(-c3ccncc3)nc3ccccc23)cc1F,-2%,-15%,1.8µM*,-16%,0%,-11%,1.4µM*,?,?,-7%,?,ELG1 FLuc counter=2%;FLuc biochem=4%
COc1cc2c(cc1OC)C(COc1ccc3c(C)cc(=O)oc3c1)N(C(=O)c1ccco1)CC2 (stereo not drawn),0%,-6%,2.3µM*,16%,0%,-4%,5.6µM*,22µM*,-4%,?,?,ELG1 FLuc counter=6%;FLuc biochem=-10%
COCCNC(=O)CCn1c(=O)[nH]c2cc(OC)c(OC)cc2c1=O,.,.,.,.,.,-6%,.,.,.,.,.,
Cc1nc2ccc(S(=O)(=O)CCC(=O)Nc3ccc(C(C)C)cc3)cc2s1,.,.,.,.,.,-1%,.,.,.,.,.,
O=C(NC12CC3CC(CC(C3)C1)C2)c1cc(F)c(F)c(F)c1F,3%,.,-5%,-12%,-6%,14%,.,.,.,.,.,
COc1ccc(/C=N/NC(=O)Nc2cccc3nsnc23)cc1OC,?,1%,2.6µM*,-21%,3%,5%,2.8µM*,22µM*,?,?,?,
COc1ccc(-n2c(C)c(C(C)=O)c3cc(O)ccc32)cc1,5%,4%,0.82µM*,2%,-2%,1%,0.89µM*,?,1%,?,8%,ELG1 FLuc counter=?;FLuc biochem=0%
